Out of some 190,000 compounds screened, about 1,300 (0.68%) were called active. Only a selection was taken, and actives are over-represented in it overall. Values without a mark were called inactive. Rule as the data show it: active = inhibition above about 50%; inactive = the rest.

The text below walks through data of PubChem BioAssay AID1220 (Sanford-Burnham Center for Chemical Genomics, 2008).

Chain of Mannose-6-phosphate isomerase (Homo sapiens) (P34949 whole entry, looked up): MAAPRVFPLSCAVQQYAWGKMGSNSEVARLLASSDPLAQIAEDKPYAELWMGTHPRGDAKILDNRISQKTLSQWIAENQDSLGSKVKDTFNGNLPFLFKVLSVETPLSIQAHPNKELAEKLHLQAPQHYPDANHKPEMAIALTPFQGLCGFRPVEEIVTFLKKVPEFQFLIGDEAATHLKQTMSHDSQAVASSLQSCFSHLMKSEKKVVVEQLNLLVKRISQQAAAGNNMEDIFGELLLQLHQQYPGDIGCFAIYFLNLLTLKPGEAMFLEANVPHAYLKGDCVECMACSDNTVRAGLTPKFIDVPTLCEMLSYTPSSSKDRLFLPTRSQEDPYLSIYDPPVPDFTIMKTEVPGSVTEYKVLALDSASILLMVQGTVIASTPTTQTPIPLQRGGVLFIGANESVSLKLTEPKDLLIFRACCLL

The assay addresses Mannose-6-phosphate isomerase (Homo sapiens) (UniProt P34949). As to the kind of experiment: MPI inhibition at elevated mannose 6-phosphate – biochemical, fluorescence intensity, high mannose 6-phosphate, primary screen (AID 1220). As to conditions: recombinant PMI enzyme, coupled fluorescence intensity; at 20 µM; hits give high values.
Consider `Cc1ccc(-c2nnc(SCC(=O)NNC(=O)COc3ccccc3C)n2C)cc1`, for which the inhibition was 3.3%. `O=C(Nc1cccc(N=Cc2cc(Cl)cc(Br)c2O)c1)c1ccco1`: the inhibition is 44.4%.

With `CC(C)(C)C(=O)NC(Nc1cccc2cccnc12)C(Cl)(Cl)Cl` (configuration not stated), the inhibition was 60.1% (active). Then `COc1ccccc1OC(C)c1nnc(SCC(=O)Nc2c(C)n(C)n(-c3ccccc3)c2=O)n1-c1ccccc1` (configuration not stated), with 6.4%; and `Cc1cc(C)n2c(SC/C(O)=C(\C#N)c3nc4ccccc4[nH]3)nnc2n1`, with 53.4% (active); and `Cc1cc(NCCCn2ccnc2)n2nc(-c3ccc(F)cc3)cc2n1`, with -14.3%. Under `CCCCc1cc2c(c(NC(=O)CC)n1)c(=O)oc1ccccc12` stands -0.5%.

As for `Cc1ccc(-n2nc(C)c(/C=N/NC(=O)c3cccnc3)c2Cl)cc1`, the inhibition is 15.6%. Under `O=C(CN1CCN(c2ccc(O)cc2)CC1)Nc1cc(S(=O)(=O)N2CCCC2)ccc1Cl` stands 45.4%. Under `Clc1cccc(Cl)c1CNc1ccc(N2CCCC2)cc1` stands 84.4% (active); under `CCN(CC)CCCNC(=O)c1cn(CC)c2ccc(S(=O)(=O)N3CCc4ccccc4C3)cc2c1=O`, 0%; under `CSc1nc2c(c(=O)n1C)SC(C)C2` (configuration not stated), 4.1%. With `CCOC(=O)C(NC(=O)Nc1ccc(O)cc1)(c1ccccc1)C(F)(F)F` (configuration not stated), the inhibition was 50.4% (active). Then `CCN(CC)c1ccc(C=Nc2ccc(C)cc2C)c(O)c1`, with 36.9%; and `CCN1CCc2c(C#N)c(NCc3ccccc3)nc(N(CC)CC)c2C1`, with 0.8%. Then `COc1ccc(/C=N/NS(=O)(=O)c2ccccc2)cc1OC(=O)c1ccc(C)cc1`, with 6.9%; and `CCOc1cc(NC(=O)c2cccs2)c(OCC)cc1NC(=O)CCC(=O)NCCN1CCOCC1`, with 10.6%. Then `CC(C)(C)C(=O)Nc1nnc(CC(=O)NCc2ccccc2)s1`, with 13.1%; and `C=CCOc1ccc(C=Nc2ccc(OC)cc2)c(O)c1`, with 49%. `CCC12CN3CC(CC)(CN(C1)C3c1ccccc1Cl)C2O` (configuration not stated): the inhibition was 6.4%. Then `COc1ccccc1-n1c(C)c2c(OC)cccc(=O)c2c1C`, with 54.7% (active); and `Cc1nnc(N/N=C/c2ccccc2O)n1N`, with 52.5% (active); and `COc1ccc(C(=O)/C=C/Nc2ccc([N+](=O)[O-])cc2)cc1`, with -10.3%. Take `COc1cc(CNc2ccc(N3CCOCC3)cc2)cc(Br)c1OC`: the inhibition is 9.3%. For the compound `Cn1c(=O)[nH]c(=O)c2[nH]c(N(Cc3ccccc3)Cc3ccccc3)nc21`, the inhibition is 10.1%. Then `CC1CCN(S(=O)(=O)c2ccc(NC(=S)NC(=O)c3ccc(Cl)cc3)cc2)CC1`, with -6.2%.

For `N#CCC1c2ccccc2CCN1C(=O)Nc1cccc(Cl)c1` (configuration not stated), the inhibition was 15.2%. Under `O=C(O)Cc1c(O)ccc2ccccc12` stands 9.9%. Then `O=c1[nH]c2cc3c(cc2cc1CN(CC1CCCO1)S(=O)(=O)c1ccccc1)OCCO3` (configuration not stated), with 4.9%; and `O=C(C[n+]1ccc(-c2cc(C(=O)Nc3cccc(C(F)(F)F)c3)c3ccccc3n2)cc1)c1cccc([N+](=O)[O-])c1`, with -6.2%. Then `CSc1sc(C)cc1C1C(C#N)=C(N)N(c2cccnc2)C2=C1C(=O)CC(C)(C)C2` (configuration not stated), with 13.9%; and `COc1ccc(S(=O)(=O)N=C2C=C(C)C(=O)C(C)=C2)cc1`, with 61.5% (active).

For the compound `COc1cc(OC)cc(-c2nnc(SCc3c(F)cccc3Cl)o2)c1`, the inhibition is 8.3%. Under `CC(/C=C/c1ccccc1)=N\Nc1ccccc1[N+](=O)[O-]` stands 0.8%; under `CCC1(CC)C(=O)N=C2c3ccccc3C(=O)N21`, -2.6%. Turning to `CC(=O)NC(c1ccc([N+](=O)[O-])cc1)c1c(O)ccc2ccccc12` (configuration not stated), the inhibition is 34.2%. Under `CCN(Cc1cc(=O)n2ccsc2n1)c1cccc2ccccc12` stands 67.3% (active); under `CCOC(=O)N1CCC(NC(=O)c2ccc3c(c2)N(Cc2ccccc2)CCS3)CC1`, 13.2%.

`COc1ccccc1/C=N/NC1=NCCCCC1`: the inhibition is 0.4%.

Turning to `CCC(NC(=O)CCc1ccccc1)c1ccccc1` (configuration not stated), the inhibition was 0.5%. Then `O=C(CN1C(=O)C2C3CCC(C3)C2C1=O)NCc1ccco1` (configuration not stated), with 6.5%; and `CC1CCN(c2c(NCC3CCC(C(=O)NCCc4ccccc4)CC3)c(=O)c2=O)CC1` (configuration not stated), with 1.2%; and `C[C@@H]1O[C@@H](OC[C@H]2O[C@@H](Oc3c(-c4ccc(O)c(O)c4)oc4cc(O)cc(O)c4c3=O)[C@H](O)[C@@H](O)[C@@H]2O)[C@H](O)[C@H](O)[C@H]1O`, with 18.4%. Then `C/C(=N\NC(=O)CN(c1ccccc1Br)S(C)(=O)=O)c1cccs1`, with -17.2%; and `O=C(/C=C/c1cccc(OCc2ccccc2)c1)c1cccnc1`, with -18.2%; and `COc1cc(C2/C(=C(\O)c3ccc4c(c3)CC(C)O4)C(=O)C(=O)N2CCCn2ccnc2)ccc1O` (configuration not stated), with 54.7% (active).

`O=C1c2cccc3c(O)ccc(c23)C(=O)N1Cc1ccco1`: the inhibition was 64.3% (active). Then `NC(=O)C1CCN(c2ncccc2[N+](=O)[O-])CC1`, with -3.3%; and `CN(Cc1cc([N+](=O)[O-])c2cccnc2c1O)C1CCCCC1`, with 51.8% (active); and `CC(NC(=O)C1CCCN(S(=O)(=O)c2cnc[nH]2)C1)c1ccccc1` (configuration not stated), with -0.1%. Under `O=C(Nc1nccs1)c1ccc(CSc2nnnn2-c2ccccc2)cc1` stands -6.7%. For the compound `COCCNc1c(-c2ccc(OC)cc2)nc2ccc(Cl)cn12`, the inhibition was -8.6%. Under `COc1ccc(-c2oc3ncnc(N)c3c2-c2ccccc2)cc1` stands 5.7%; under `Nc1ccc(Br)cc1C(=O)O`, 1.2%. Under `Cc1cccc(-n2[nH]c3c4c(ccc3c2=O)C(=O)c2ccccc2C4=O)c1` stands 26.4%; under `CCC(=O)NC(c1cccs1)c1ccc2cccnc2c1O` (configuration not stated), 49.8%; under `C(=N\Nc1nc2ccccc2[nH]1)/c1ccccn1`, -33.9%. Turning to `Cc1ccc(/C=C2\C(=O)Nc3ccccc32)o1`, the inhibition is 6.8%. Under `COc1cc(CN2CCN(Cc3ccc(C)cc3)C(CCO)C2)ccc1O` (configuration not stated) stands 14.3%; under `COc1ccccc1-n1c(=O)c(C#N)c(-c2ccc([N+](=O)[O-])cc2)c2cc(C(=O)c3cc(F)ccc3O)cnc21`, 14.2%; under `Nc1ccc(Nc2ccccc2N)cc1`, 52.9% (active).

In the case of `COc1ccc(NC(=O)Nc2ccc(C(=O)N3CCOCC3)cc2)c(OC)c1`, the inhibition was 0.2%.

The term inhibition denotes the change of the read-out against control, counted positive when it falls.
